Inconclusive results are not listed. Entries that show only a call come without a potency. Unmarked numbers belong to inactive results. Active and inactive are the calls of the source. The call rests on the fitted dose curve.

Chain of Progesterone receptor (Homo sapiens) (P06401 whole entry, looked up): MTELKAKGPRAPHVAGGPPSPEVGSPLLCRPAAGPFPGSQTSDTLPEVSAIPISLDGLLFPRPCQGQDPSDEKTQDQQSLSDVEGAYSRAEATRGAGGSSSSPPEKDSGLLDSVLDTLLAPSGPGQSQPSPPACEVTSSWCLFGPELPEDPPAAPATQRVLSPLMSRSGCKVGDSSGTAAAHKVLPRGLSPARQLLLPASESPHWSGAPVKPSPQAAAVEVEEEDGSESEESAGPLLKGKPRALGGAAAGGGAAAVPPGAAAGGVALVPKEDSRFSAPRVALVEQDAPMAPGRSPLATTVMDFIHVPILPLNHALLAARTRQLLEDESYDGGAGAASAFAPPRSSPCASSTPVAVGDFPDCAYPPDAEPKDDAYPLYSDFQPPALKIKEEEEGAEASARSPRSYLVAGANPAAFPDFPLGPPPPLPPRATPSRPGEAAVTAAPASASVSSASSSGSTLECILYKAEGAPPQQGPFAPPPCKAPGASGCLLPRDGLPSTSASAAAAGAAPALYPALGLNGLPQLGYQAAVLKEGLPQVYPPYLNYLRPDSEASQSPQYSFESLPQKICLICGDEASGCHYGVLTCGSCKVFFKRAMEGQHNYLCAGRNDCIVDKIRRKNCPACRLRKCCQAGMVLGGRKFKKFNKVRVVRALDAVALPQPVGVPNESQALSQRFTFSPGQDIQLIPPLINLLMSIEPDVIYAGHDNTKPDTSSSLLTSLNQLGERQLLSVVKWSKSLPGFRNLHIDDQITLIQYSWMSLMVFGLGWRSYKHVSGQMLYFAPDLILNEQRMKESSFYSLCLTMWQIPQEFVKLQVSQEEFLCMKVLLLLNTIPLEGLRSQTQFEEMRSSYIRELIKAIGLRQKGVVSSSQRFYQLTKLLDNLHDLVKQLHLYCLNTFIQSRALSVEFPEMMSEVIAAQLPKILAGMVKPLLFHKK

The test addresses Progesterone receptor (Homo sapiens) (UniProt P06401). The test is described as follows: qHTS assay to identify small molecule agonists of the progesterone receptor (PR) signaling pathway (AID 1346784). Further: nearly all actives have a fitted effect of over 30% in size. Particulars: PR-UAS-bla HEK293T, beta-lactamase FRET ratio, 16 h; series mostly up to 92.4 µM; activation: at the top concentration. An excerpt:
U.S. Tox21 Program National Center for Advancing Translational Sciences [NCATS] NIH Chemical Genomics Center [NCGC] U.S. Environmental Protection Agency [EPA] National Institutes of Environmental Health Sciences [NIEHS] National Toxicology Program [NTP] U.S. Food and Drug Administration [FDA] […] Endocrine disrupting chemicals (EDCs) and their interactions with steroid hormone receptors like PR causes disruption of normal endocrine function. To identify the compounds that activate PR signaling, a PR-UAS-bla GripTite cell line i.e. PR-UAS-bla HEK 293T (Invitrogen, Carlsbad, CA, USA) containing a beta-lactamase reporter gene under the control of an Upstream Activator Sequence (UAS) was used to screen Tox21 10K compound library.
Tox21 Assay Protocol Summary: PR-UAS-bla HEK 293T cells were dispensed at 3,000 cells/5 uL of assay medium containing 2% charcoal stripped FBS per well into black wall/clear-bottom 1536-well plates using a Multidrop Combi (ThermoFisher Scientific, Waltham, MA) dispenser. After the assay plates were incubated at a 37C and 5% CO2 for 6hr, 23 nL of compounds dissolved in DMSO, positive controls or DMSO only was transferred to the assay plate by a Pintool station (Kalypsys, San Diego, CA). The plates were incubated at 37C and 5% CO2 for 16hr. Then 1 uL of LiveBLAzer B/G FRET substrate was added using a BioRAPTR FRD (Flying Reagent Dispenser, Aurora Discovery, San Diego, CA). After the plates were incubated at room temperature for 2 hours, fluorescence intensity was measured by an Envision plate reader (PerkinElmer, Shelton, CT).
In general terms: In qHTS, concentration-response curves come from the screen itself.
Regarding `CC(C)(C#N)N=NC(C)(C)C#N`, the Potency entry was “inactive”.
On the same count and under the same terms, to `COC(=O)Nc1nc2ccccc2[nH]1` belongs “inactive”; to `CCCCSP(=O)(SCCCC)SCCCC`, “inactive”.
For the compound `CCCCCCCC[N+](C)(CCCCCCCC)CCCCCCCC`, the “activation” value was 0%.
Turning to `CC(C)COC(=O)c1ccccc1C(=O)OCC(C)C`, the Potency result was “inactive”.
Regarding `CCCCOCC1CO1` (stereo not given), the Potency result was “inactive”.
With `CC(C)=CC1C(C(=O)OCc2cccc(Oc3ccccc3)c2)C1(C)C` (stereo not given), the Potency entry was “inactive”.
In the case of `COc1ccc(CO)cc1`, the “activation” value is 0.008%.
Same read-out and setting: to `O=[N+]([O-])/N=C1\NCCN1Cc1ccc(Cl)nc1` belongs 0.646%.
With `C=CC(Cl)CCl` (stereo not given), the Potency entry is “inactive”.
Still for that read-out and setting: to `ClC(Cl)=C(Cl)C(Cl)=C(Cl)Cl` belongs “inactive”; to `Nc1ccc2ccccc2c1`, “inactive”; to `CC(C)(c1ccccc1)c1ccc(O)cc1`, “inactive”.
Still for that read-out and setting: under `CCCCOCCOC(C)=O` stands “inactive”.
Same read-out and setting: to `Cn1c(-c2ccccc2)cc(-c2ccccc2)[n+]1C` belongs “inactive”; to `CNC(=O)CSP(=S)(OC)OC`, “inactive”.
Turning to `CC1(C)C(C(=O)OC(C#N)c2cccc(Oc3ccccc3)c2)C1(C)C` (stereo not given), the Potency result was “inactive”.
`CC(C)=CC1C(C(=O)OCN2C(=O)C3=C(CCCC3)C2=O)C1(C)C` (stereo not given): the “activation” value was 9.66%.
On to `CN(C)c1nc(=O)n(C2CCCCC2)c(=O)n1C`, for which the Potency result is “inactive”.
As for `O=NN1CCOCC1`, the Potency entry was “inactive”.
As for `O=[N+]([O-])c1ccc(Nc2ccccc2)cc1`, the Potency entry was “inactive”.
The same measure, in the same setting: to `CN(C)P(=O)(N(C)C)N(C)C` belongs “inactive”; to `Cc1ccc(N=CN(C)C=Nc2ccc(C)cc2C)c(C)c1`, “inactive”.
With `COP(=S)(OC)Oc1ccc(Sc2ccc(OP(=S)(OC)OC)cc2)cc1`, the Potency entry is “inactive”.
On the same count and under the same terms, to `CCOC(=O)c1ccccc1N` belongs “inactive”.
As to `ClCc1ccccn1`, the “activation” value is 2.29%.
As to `CCOP(=S)(OCC)SCn1c(=O)oc2cc(Cl)ccc21`, the Potency result is “inactive”.
Take `[CH3][Sn]([Cl])([Cl])[Cl]`: the Potency entry is “inactive”.
Same read-out and setting: under `CC1CC(=O)O1` (stereo not given) stands “inactive”.
Turning to `ClCC(Cl)CCl`, the Potency entry was “inactive”.
Same read-out and setting: to `O=C1CCCO1` belongs “inactive”.
As to `CS(=O)(=O)NC(=O)c1cc(Oc2ccc(C(F)(F)F)cc2Cl)ccc1[N+](=O)[O-]`, the Potency entry is “inactive”.
The same measure, in the same setting: to `ClC(Cl)(Cl)c1ccccc1` belongs “inactive”; to `O=P(OCCCl)(OCCCl)OCCCl`, “inactive”; to `NC(=O)CN1CCCC1=O`, “inactive”.
As to `C=CC(=O)OCC(CC)(COC(=O)C=C)COC(=O)C=C`, the “activation” value is -5.84%.
As for `S=c1[nH]c2ccccc2[nH]1`, the Potency result was “inactive”.
`NN=C(N)N`: the “activation” value is 0.668%.
As for `COP(=O)(NC(C)=O)SC` (stereo not given), the Potency entry was “inactive”.
Still for that read-out and setting: to `CCOP(=O)(OCC)OCC` belongs “inactive”.

Values taken from PubChem BioAssay (Tox21).
